High-throughput results deposited in PubChem BioAssay by National Center for Advancing Translational Sciences (NCATS).
DT40 TDP1 no CPT: qHTS for Inhibitors of human tyrosyl-DNA phosphodiesterase 1 (TDP1): qHTS in cells in absence of CPT; DT40 Tdp1-/- hTDP1 cells, no CPT, ATP luminescence, 48 h; Potency, µM (series often up to 46.2 µM), without a hit: at the highest dose activity change, negative = growth inhibition, hits mostly inhibitors; 420,000 compounds, 15% hits; also: potency is read from the fitted curve at half-maximal effect; nearly all actives have a fitted effect of over 55% in size
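Stably hTDP1-transfected Tdp1-null chicken DT40 cells were treated with library compounds minus camptothecin and grown for at least 48 hr at 37 °C, after which cellular ATP was quantified by luminescence.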
HT1080-NT tox: kills 2HG-producing HT-1080-NT fibrosarcoma cells; HT-1080-NT fibrosarcoma viability, CellTiter-Glo ATP luminescence, 48 h; Potency, µM (doses to about 46.1 µM), for the others: top-dose activity, negative = less viability, hits mostly cytotoxic; 360,000 compounds, 1.6% hits;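 also: NT is the 2HG producing partner of a matched IDH1 knockdown line; potency is read from the fitted curve at half-maximal effect; 0% = DMSO-treated cells and -100% = media-only wells without cells; nearly all actives have a fitted effect of over 55% in size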
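HT-1080-NT fibrosarcoma cells (2HG-overproducing), 750 cells/well in RPMI with 5% FBS, dosed after 2 h and incubated 48 h at 37C. CellTiter-Glo luminescence normalized to DMSO and no-cell wells; concentration-response curves fitted and classed.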
TDP1 cell CPT: DT40-hTDP1 cell growth loss with CPT | chicken DT40 Tdp1-/-;hTDP1 cells + 20 nM CPT, ATP luminescence, 48 h | Potency, µM (series often up to 46.2 µM), without a hit: top-dose activity change, negative = growth inhibition, most hits filed as inhibitors | 420,000 compounds, 12% hits | AID 686979; also: potency is read from the fitted curve at half-maximal effect; nearly all actives have a fitted effect of over 55% in size
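Cell growth measured by CellTiter-Glo luminescence after a minimum 48 h, 37 C compound exposure with 20 nM CPT in Tdp1-knockout DT40 cells stably expressing hTDP1, seeded 400/well; qHTS titration format.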
HT1080 IDH1KD tx: kills HT-1080 cells with IDH1 knockdown; 360,000 compounds, 2% hits; HT-1080 IDH1 knockdown viability, ATP luminescence, 48 h; Potency, µM (top dose mostly 46.1 µM), for the others: at the top dose activity, negative = toxicity, hits mostly cytotoxic;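 also: potency is read from the fitted curve at half-maximal effect; 0% = DMSO wells and -100% = cell-free medium wells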
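In this qHTS, HT-1080 cells depleted of IDH1 are exposed for 48 h at 37 °C to compound titrations. Toxicity is scored from CellTiter-Glo luminescence, with DMSO as full viability and medium alone as none.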
12-LOX inh: blocks human arachidonate 12S-lipoxygenase | P18054 | purified 12hLO, xylenol orange hydroperoxide absorbance | Potency, µM (series often up to 108 µM), inactives show at the top dose activity change, negative = inhibition, actives largely listed as inhibitors | 580,000 compounds, 1.1% hits | AID 1671190; also: potency is read from the fitted curve at half-maximal effect
Target sequence (P18054 whole entry, looked up): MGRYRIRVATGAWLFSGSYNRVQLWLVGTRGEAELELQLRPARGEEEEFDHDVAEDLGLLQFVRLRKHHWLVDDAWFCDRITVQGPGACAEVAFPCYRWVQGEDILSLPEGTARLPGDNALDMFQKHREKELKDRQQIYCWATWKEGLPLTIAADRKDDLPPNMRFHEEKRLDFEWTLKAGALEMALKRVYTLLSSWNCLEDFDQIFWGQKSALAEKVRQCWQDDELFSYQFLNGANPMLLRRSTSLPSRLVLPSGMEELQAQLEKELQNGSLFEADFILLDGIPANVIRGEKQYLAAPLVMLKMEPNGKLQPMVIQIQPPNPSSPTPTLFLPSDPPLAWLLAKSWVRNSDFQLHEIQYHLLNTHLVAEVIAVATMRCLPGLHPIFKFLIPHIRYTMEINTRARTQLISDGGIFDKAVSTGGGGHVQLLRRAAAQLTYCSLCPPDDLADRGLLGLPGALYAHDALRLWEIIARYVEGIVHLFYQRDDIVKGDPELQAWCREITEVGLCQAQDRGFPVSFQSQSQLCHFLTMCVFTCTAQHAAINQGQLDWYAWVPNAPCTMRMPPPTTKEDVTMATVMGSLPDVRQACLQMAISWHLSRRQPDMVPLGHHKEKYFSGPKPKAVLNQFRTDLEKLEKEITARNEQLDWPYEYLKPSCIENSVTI
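Purified human 12hLO (150 nM final) in 25 mM Hepes, 0.01% Triton X-100, pH 7.0 was preincubated 15 min at room temperature with compound. Then 40 uM arachidonic acid was added, 30 min. Hydroperoxide was read by Fe-XO absorbance ratio 573/405 nm.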
IL-1B inflam inh: inhibitors of inflammasome signaling (IL-1 beta secretion); activity change, % at 57.5 µM; 360,000 compounds, 4.7% hits; THP-1 LPS/ATP IL-1B secretion, AlphaLISA, 16 h; active compounds read low; in the data active = activity change below about -50%; inconclusive = mostly about -30% to -49%
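THP-1 cells pretreated 1 hr with compounds (up to 57.5 uM final), then stimulated with LPS (250 ng/mL final) plus ATP (1.25 mM final); secreted IL-1B measured by AlphaLISA after 16 hr, decreased signal indicating inhibition.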
The depositor's hits bear a star; ? = inconclusive; nt = no result given; [ ] = remark or other dose. The sample as a whole holds a higher share of hits than the screen did. Unless noted, calls follow the shape of the dose curve; as a rule, active = well fitted curve in the direction sought with a large enough effect; inconclusive = small, poorly fitted or top-dose-only effect, or another doubt; inactive = no such curve, though single readings can be large; an effect the other way counts as inactive or inconclusive. Unless noted, % is scaled to controls: 0 for no effect and ±100 for the full control effect.

SMILES	DT40 TDP1 no CPT	HT1080-NT tox	TDP1 cell CPT	HT1080 IDH1KD tx	12-LOX inh	IL-1B inflam inh
COc1cccc(N2CCN(c3ccc(S(=O)(=O)N4CCN(C)CC4)cc3[N+](=O)[O-])CC2)c1	?	-4.9%	?	-5.5%	?	-5.4
COc1ccc(CN(C)C(C)C(=O)Nc2ccc([N+](=O)[O-])cc2Cl)cc1OC (configuration not stated)	9.2µM*	-11.5%	25.9µM*	-14.0%	-3.9%	5.1
Cn1c(NC(=O)c2ccccc2)c(-c2cccs2)c(=O)c2ccccc21	16.4µM*	0.7%[9.24 µM]	14.6µM*	?	-8.5%	-25.8
COc1ccccc1NS(=O)(=O)c1cc(NC(=O)c2ccncc2)ccc1N1CCOCC1	11.6µM*	2.2%	11.6µM*	0.6%	9.7%	31.4
COc1cc(OC)cc(N2C(=O)[C@@H]3C[C@@H](NC(=O)c4cccs4)CCN3C2=O)c1	nt	nt	nt	nt	2.3%[176 µM]	nt
S=C(NNc1ccnc2cc(Cl)ccc12)Nc1ccc(Cl)cc1Cl	3.66µM*	?	4.61µM*	-10.2%	?	-86.4*
O=C1CSC(c2cccc(C(F)(F)F)c2)N1c1cccc(F)c1 (configuration not stated)	nt	nt	nt	nt	-24.6%	nt
Cc1ccc(NC(=O)CC(C)C)cc1	nt	nt	nt	nt	26.5%	nt
O=C1CC(N2CCN(c3ccccn3)CC2)C(=O)N1CC(c1ccccc1)c1ccccc1 (configuration not stated)	?	-20.6%	23.1µM*	-20.4%	-13.6%	17.3
Cc1ccc(-c2nnc(Nc3cccc(C(F)(F)F)c3)c3ccccc23)cc1S(=O)(=O)N1CCOCC1	8.2µM*	nt	9.2µM*	nt	-3.5%	nt
CC(C)C[C@@H](NC(=O)C1=C[C@@H](NC(=O)Nc2ccc(OC(F)(F)F)cc2)[C@@H](O)[C@H](O)C1)C(N)=O	nt	nt	nt	nt	0.7%	nt
O=C(Nc1nc2ccccc2[nH]1)c1ccccc1OC(F)F	?	-20.8%	0.8%	-21.6%	2.8%	17.1
CCCNC(=O)C(Cc1ccc(Cl)cc1)NC(=O)c1ccc(-c2ccccc2)cc1 (configuration not stated)	6.51µM*	-0.7%	8.2µM*	10.4%	6.4%	-6.9
C=C(C)COc1ccc2c(C)c(CC(=O)N3C[C@H]4C[C@@H](C3)c3cccc(=O)n3C4)c(=O)oc2c1C	18.4µM*	11.3%	14.6µM*	9.8%	16.1%	-7.9
COc1ccc(C2c3ccc4ccccc4c3Oc3ncn(CCN4CCOCC4)c(=N)c32)cc1 (configuration not stated)	?	?	23.1µM*	?	?	-79.4*
CCc1nc2ccc(C(=O)NCc3ccccc3OC)cn2c1N(C=O)CCC(C)C	16.4µM*	4.7%	23.1µM*	12.2%	5.6%	-8.5
CC(C)N(Cc1ccccc1)C(=O)COC(=O)c1cc(Br)ccc1Cl	nt	nt	nt	nt	-13.9%	nt
CCN(CC)S(=O)(=O)c1ccc2c(c1)N(CC(=O)N1CCN(c3ccccc3F)CC1)C(=O)CO2	nt	nt	nt	nt	-5.4%	nt
CC1CCN(c2c(NCc3ccc(C(=O)N4c5ccccc5CC4C)cc3)c(=O)c2=O)CC1 (configuration not stated)	23.1µM*	-11.9%	18.4µM*	-3.5%	?	-1.4
CCc1nncn1C1CCN(S(=O)(=O)c2ccccc2)CC1	nt	nt	nt	nt	20.4%	nt
COCc1c(C(=O)N2CCN(c3ccccc3C)CC2)oc2ccccc12	?	-4.9%	20.6µM*	5.8%	118.1%	6.5
Cc1ccc2oc(-c3cc(NC(=O)c4cccc(Cl)c4)ccc3O)nc2c1	nt	nt	nt	nt	-2.5%	nt
O=C(N/N=C/c1cccn1-c1ccc([N+](=O)[O-])cc1)c1cccnc1	25.9µM*	-25.6%	13µM*	?	103.1%	37.8
COc1ccc(NC(=O)/C=C/c2ccc(S(=O)(=O)N3CCOCC3)cc2)cc1	0.4%	8.7%	-2.4%	1.5%	-50.4%	-9.4
Cc1ccccc1N=Cc1c(O)n(-c2nccs2)c(=O)c2ccccc12	?	12.5%	?	12.7%	-5.8%	-54.8*
SMILES	DT40 TDP1 no CPT	HT1080-NT tox	TDP1 cell CPT	HT1080 IDH1KD tx	12-LOX inh	IL-1B inflam inh
COc1cccc(CNC(=O)CSCc2cnn(-c3ccccc3)c2-n2cccc2)c1OC	?	-6.9%	25.9µM*	-1.6%	0.0%	?
CC(C)[C@@H]1C(=O)N(S(C)(=O)=O)[C@H]2CCN(C(=O)/C=C\CN3CCCCC3)[C@@H]12	?	nt	33.5µM*	nt	0.0%	nt
COC(=O)c1ccc([C@H]2CC(=O)O2)cc1	?	-13.0%	?	-13.7%	14.0%	-95.6*
O=c1cc(-c2cnccn2)oc2c(Nc3cccc(OC(F)(F)F)c3)nccc12	nt	nt	nt	nt	-9.0%[176 µM]	nt
CCOc1cc(C(=O)O)cc(Cl)c1OC	4.0%	12.0%	11.8%	-2.4%	0.0%	-8.8
COc1cccc(CC(=O)N2C[C@@H](Oc3ccccc3)C[C@H]2C(=O)N2CCCC2)c1	nt	nt	nt	nt	37.6%	nt
Cc1cccc(CN2CCN(C3CN(Cc4cn(Cc5ccc(F)cc5)nn4)S(=O)(=O)C3)CC2)c1 (configuration not stated)	?	14.8%	?	12.5%	?	-4.0
CCCn1c(=N)n(CC(=O)c2ccc(OCC(=O)OC)cc2)c2ccccc21	?	0.7%	?	-3.1%	85.1%	-4.1
Cc1ccc(NC(=O)CN(C)C(=O)COc2ccccc2-c2ccccc2)cc1	14.6µM*	?	-29.0%	?	-18.7%	-65.2*
COCCNC(=O)CSCc1nc(-c2ccc(C)cc2)oc1C	nt	nt	nt	nt	47.1%	nt
CCNC(=O)CNc1nc(C(F)(F)F)nc2ccccc12	nt	nt	nt	nt	4.5%	nt
Cc1occc1C(=O)Nc1ccc(S(N)(=O)=O)cc1	?	-0.5%	23.1µM*	6.8%	-4.6%	-1.9
CC(NC(=O)CSc1ccc(Br)c2cccc(Cl)c12)c1ccccc1 (configuration not stated)	nt	nt	nt	nt	4.8%	nt
Cc1ccc(C(=O)Nc2cccc3[nH]c(C(F)(F)F)nc23)cc1	?	?	?	-39.6%	0.0%	-12.2
COc1cccc(Cc2nc(C3CC(=O)N(C4CCCCC4)C3)no2)c1 (configuration not stated)	nt	nt	nt	nt	39.9%	nt
Cn1cc(C(=O)c2ccc(F)cc2)cc1-c1nc2ccccc2n1C	16.4µM*	-9.9%	?	-0.5%	0.0%	-29.0
CN(Cc1ccccc1)c1ncnc2sccc12	11.6µM*	-26.9%	?	?	15.0%	-3.0
CC(C)(C)c1ccc(-c2nc3c(C#N)c(-c4ccc5c(c4)OCO5)ccn3n2)cc1	13µM*	-1.4%	18.4µM*	0.6%	0.0%	40.8
